# This excerpt belongs to a sample that is enriched for hits.
# SARS PLpro yeast: qHTS of Yeast-based Assay for SARS-CoV PLP | hit rate 0.19% among 330,000 | S. cerevisiae expressing SARS-CoV PLpro, growth rescue | Potency, µM (series often up to 32.9 µM), inactives show at the top dose activity, positive = growth rescue, actives largely listed as activators; also: potency is read from the fitted curve at half-maximal effect; 0% is about no effect; nearly all actives have a fitted effect of over 55% in size
# Shiga toxin inh: A qHTS for Small Molecule Inhibitors of Shiga Toxin; Vero cells, Shiga toxin protein synthesis inhibition reporter; inhibition, % at 38.7 µM; hit rate 9.2% among 290,000; AID 2315, 2010; in the data active = inhibition mostly above about 28%, no sharp cut-off; inactive = mostly below about 43%; also: 0% is about no effect
# NS1 function inh: qHTS Assay for Inhibitors of Influenza NS1 Protein Function; Potency, µM (doses to about 46.1 µM), for inactives: at the top dose activity, positive = more growth; hit rate 0.4% among 270,000; AID 2326, 2010; also: potency is read from the fitted curve at half-maximal effect; actives are rising curves; nearly all actives have a fitted effect of over 50% in size
#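 In this qHTS, NS1 from influenza A is expressed in budding yeast, where it slows growth. Cells are switched from glucose to 2% galactose medium (pH 6.0, -URA), treated with compound, and growth recovery is read at OD600.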
# LmPK inh: qHTS Assay for Inhibitors of Leishmania Mexicana Pyruvate Kinase (LmPK). hit rate 0.37% among 290,000. Q27686. purified LmPK, Kinase-Glo ATP luminescence, 1 h. Potency, µM (series often up to 57.5 µM), without a hit: at the top dose activity change, negative = inhibition, usual class: inhibitors; active = well fitted curve in the direction sought with a large enough effect; inconclusive = small, poorly fitted or top-dose-only effect, or another doubt; inactive = no such curve, though single readings can be large; an effect the other way counts as inactive or inconclusive; also: potency is read from the fitted curve at half-maximal effect; % is scaled to controls: 0 for no effect and ±100 for the full control effect
# Target sequence (Q27686 whole entry, looked up): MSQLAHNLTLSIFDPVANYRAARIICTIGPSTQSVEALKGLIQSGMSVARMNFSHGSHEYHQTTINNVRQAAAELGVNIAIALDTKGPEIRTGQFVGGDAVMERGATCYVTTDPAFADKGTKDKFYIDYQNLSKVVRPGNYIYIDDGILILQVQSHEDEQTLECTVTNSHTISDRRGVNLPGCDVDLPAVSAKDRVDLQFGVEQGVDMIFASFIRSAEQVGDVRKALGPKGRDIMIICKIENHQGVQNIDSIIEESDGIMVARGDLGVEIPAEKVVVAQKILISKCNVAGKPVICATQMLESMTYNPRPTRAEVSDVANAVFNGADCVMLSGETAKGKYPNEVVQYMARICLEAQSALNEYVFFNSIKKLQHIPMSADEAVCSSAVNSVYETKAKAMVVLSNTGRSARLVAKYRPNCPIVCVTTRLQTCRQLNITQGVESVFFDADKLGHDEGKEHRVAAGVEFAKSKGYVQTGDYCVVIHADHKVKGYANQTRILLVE
#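 0.1 nM LmPK, 0.5 mM PEP, 0.1 mM ADP; 50 mM imidazole pH 7.2, 7 mM MgCl2, 50 mM KCl; 1 h RT. Kinase-Glo luminescence readout, normalized to no-enzyme (full inhibition) and uninhibited wells.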
# Tb PYK inh: qHTS of Trypanosoma Brucei Inhibitors; hit rate 0.12% among 410,000; pyruvate kinase (Trypanosoma brucei), Q57TT1; AID 624173, 2012; Potency, µM (doses to about 76.8 µM), without a hit: at the top dose activity, negative = inhibition, actives largely listed as inhibitors; TbPYK enzyme, Kinase-Glo Plus ATP luminescence, 45 min; active = well fitted curve in the direction sought with a large enough effect; inconclusive = small, poorly fitted or top-dose-only effect, or another doubt; inactive = no such curve, though single readings can be large; an effect the other way counts as inactive or inconclusive; also: potency is read from the fitted curve at half-maximal effect; % is scaled to controls: 0 for no effect and ±100 for the full control effect; nearly all actives have a fitted effect of over 50% in size
#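 Enzyme and substrate buffer are dispensed first and compound is pin-transferred. ADP at 130 uM final then starts the reaction, which runs 45 min at room temperature. Detection reagent is added for 10 min before luminescence is imaged.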
# CHX counter: Cycloheximide Counterscreen for Small Molecule Inhibitors of Shiga Toxin; hit rate 12% among 300,000; max response, %; cell reporter, cycloheximide protein synthesis inhibition counterscreen; AID 2314, 2010; in the data active = max response mostly above about 13%, no sharp cut-off; inactive = mostly below about 14%; also: read at 38.3 µM for the half of the compounds with a filed dose; 0% is about no effect
# * marks the source's active call; other numbers are inactive results; ? = inconclusive; . = no result shown. Unless noted, calls follow the shape of the full dose curve.
SMILES,SARS PLpro yeast,Shiga toxin inh,NS1 function inh,LmPK inh,Tb PYK inh,CHX counter
Nc1c(C(=O)N/N=C/c2ccc(Cl)cc2)cnn1-c1ccccc1,0%,37,12%,1%,-4%,17
COc1ccc(S(=O)(=O)N2CCN(C(=O)CNC(=O)c3ccc4c(c3)OCO4)CC2)cc1,-1%,.,.,.,-7%,.
COc1ccc(COC(=O)N/N=C/c2cccs2)cc1,-4%,49*,6%,2%,12%,25*
CCN(CC(=O)Nc1ccc2c(c1)OCCO2)C(=O)C(C)Oc1ccc(F)cc1 (centres undefined),.,.,.,.,0%,.
CCSc1ncc(Cl)c(C(=O)Nc2sc(C(C)=O)c(C)c2C(=O)OC)n1,.,.,.,.,1%,.
Oc1[nH]c2ccccc2c1N=Nc1c(F)c(F)c(Cl)c(F)c1F,-1%,1,2%,-2%,-1%,0
CN1CCN(c2ccc(NC(=O)COc3ccccc3)cc2Cl)CC1,3%,83*,15%,-1%,-16%,44*
CCOC(=O)c1ccc(-c2ccc(/C=N/NC(=O)CN(c3ccccc3Br)S(C)(=O)=O)o2)cc1,9%,56*,-63%,5%,-23%,36*
CCCS(=O)(=O)c1nc(S(=O)(=O)c2ccc(C)cc2)c(NCC(C)C)s1,.,.,.,.,6%,.
CCc1ccc(NS(=O)(=O)c2ccc(NC(=O)N3CCCC3)cc2)cc1,.,.,.,.,4%,.
NC(=O)c1ccccc1NC(=O)COc1ccc(Cl)cc1,-2%,90*,-9%,-3%,4%,29*
COc1ccccc1CN(Cc1ccco1)c1cnc(S(C)(=O)=O)nc1C(=O)Nc1cc(C)ccc1C,.,.,.,.,-5%,.
Cc1noc2ncnc(N3CCCC(C(=O)Nc4cccc(C(F)(F)F)c4)C3)c12 (centres undefined),.,.,.,.,-4%,.
Cc1cc(NC(=O)c2ccco2)ccc1NC(=O)c1ccco1,-43%,71*,2%,?,-17%,22
CCCCNC(=O)C1c2ccccc2OCC(=O)N1CCc1ccccc1 (centres undefined),.,.,.,.,2%,.
CCOc1ccc2nc(/N=C/c3nc(-c4ccc(Br)cc4)oc3O)sc2c1,2%,1,2%,2%,1%,6
CC(C)(C)Nc1nc2cc([N+](=O)[O-])ccc2o1,2%,48*,-8%,0%,7%,17*
CCOC(=O)N1CCN(C(=O)COC(=O)CNC(=O)c2ccc(OCC)c(OCC)c2)CC1,-1%,.,.,.,5%,.
Brc1ccc2nc(C3CCCCC3)c(Cc3ccccc3)n2c1,.,.,.,.,-1%,.
Cc1ccc(NC(=O)c2cc3cc(OC(F)(F)F)ccc3[nH]2)cc1,-1%,5,3%,-1%,5%,6
Cn1c(C(=O)O)c(CC(=O)Nc2ccc3c(c2)OCCO3)c2ccccc21,7%,147*,?,0%,2%,64*
COc1ccccc1OCc1cc(C(=O)N2CCCC(OCc3cccnc3)C2)no1 (centres undefined),.,96*,-14%,2%,-1%,58*
COc1cc(Cl)ccc1OCc1cc(C(=O)N[C@H]2CCCCNC2=O)no1,2%,62*,-2%,-8%,-3%,36*
Cc1cc(C)nc(SCc2csc(N)n2)n1,5%,64,0%,-1%,-24%,28*
C/C(=N\Nc1ncc(Cl)cc1Cl)c1ccccn1,23%,119*,.,?,-20%,43*
SMILES,SARS PLpro yeast,Shiga toxin inh,NS1 function inh,LmPK inh,Tb PYK inh,CHX counter
N#C/C(=C\c1cn(Cc2ccc(F)cc2)c2ccccc12)C(=O)NCc1ccco1,1%,-11,20%,1%,5%,-2
C/C(N)=C(/C#N)C(=O)CSc1nnc(-c2ccc3c(c2)OCO3)o1,7%,99*,-2%,0%,-10%,44*
O=C(Nc1nc(-c2ccc(Cl)s2)cs1)c1ccncc1,7%,23,-6%,0%,-2%,15
CC(=O)Nc1ccccc1NC(=O)C/C(C)=N/NC(=O)c1ccccn1,0%,61*,1%,4%,2%,38*
CC(=O)Nc1cccc(NC(=O)c2cc3ccccc3o2)c1,0%,49,-7%,-20%,0%,33*
O=C(NN=C1CCCCCC1)c1cccnc1,0%,84*,.,4%,0%,31*
CNc1nc(-c2ccccc2)[n+](-c2ccc(C)cc2)s1,?,135*,-9%,22µM*,?,30*
CCC/C(=N\NC(=O)CNC(=O)/C=C/c1ccco1)c1ccccc1,4%,-112,15%,-5%,2%,13*
COc1ccc(Br)cc1CN1C(=O)c2ccccc2C1C(=O)NC1CCCCCC1 (centres undefined),.,.,.,.,0%,.
C/C(=N\NC(=O)c1cc(C(C)C)[nH]n1)c1ccco1,-12%,138*,10%,?,-13%,67*
Cc1ccc(NC(=O)CN2C(=O)CSc3ccc(S(=O)(=O)N4CCCC4)cc32)c(C)c1,.,.,.,.,-3%,.
COc1cccc(/C(C)=N/NC(=O)c2ccc(N(C)C)cc2)c1,-2%,69*,24%,?,-3%,33*
O=C(/C=C/c1ccc(/C=C/C(=O)Nc2ccc(C3=NCCN3)cc2)cc1)Nc1ccc(C2=NCCN2)cc1,.,-8,.,.,.,-5
CCOC(=O)c1cccc(NC(=O)C2CCN(S(=O)(=O)c3ccc4c(c3)oc(=O)n4C)CC2)c1,.,.,.,.,-6%,.
O=C(O)c1cc(/C=N\O)ccc1OCc1ccccc1,1%,23,?,2%,3%,3
CCOC(=O)C1(CCc2ccccc2)CCN(C(=O)Cc2nonc2C)CC1,0%,63*,-9%,-5%,-3%,14*
CCCN1C(=O)SC(CC(=O)Nc2ccc(C)cc2)C1=O (centres undefined),11µM*,26,-45%,0%,0%,10
CCCn1c(SCc2nc(N)nc(N3CCCCC3)n2)nc2c1c(=O)n(C)c(=O)n2C,-10%,-18,.,3%,-5%,-6
COc1cccc(C=Nc2ccccc2C#N)c1O,-17%,-2,8%,14µM*,-14%,-2
Cc1cc(NC(=O)Cc2ccc(Br)cc2)no1,-2%,18,7%,3%,-9%,5
CC(=O)c1cccc(N/C=C\C(=O)c2ccc(C)cc2)c1,-4%,65*,-42%,-3%,-10%,42*

# Source: PubChem (National Center for Advancing Translational Sciences (NCATS))
